This passage reports inhibition results from ChEMBL document CHEMBL1961873, “Compounds: GSK PKIS; Assays: Nanosyn kinase panel” (2012).

Assay [1] concerns the target T1, Inhibitor of nuclear factor kappa-B kinase subunit epsilon (Homo sapiens) (UniProt Q14164).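 Further: reported values are averaged percent inhibition figures against human IKKε.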
T1 sequence (whole entry): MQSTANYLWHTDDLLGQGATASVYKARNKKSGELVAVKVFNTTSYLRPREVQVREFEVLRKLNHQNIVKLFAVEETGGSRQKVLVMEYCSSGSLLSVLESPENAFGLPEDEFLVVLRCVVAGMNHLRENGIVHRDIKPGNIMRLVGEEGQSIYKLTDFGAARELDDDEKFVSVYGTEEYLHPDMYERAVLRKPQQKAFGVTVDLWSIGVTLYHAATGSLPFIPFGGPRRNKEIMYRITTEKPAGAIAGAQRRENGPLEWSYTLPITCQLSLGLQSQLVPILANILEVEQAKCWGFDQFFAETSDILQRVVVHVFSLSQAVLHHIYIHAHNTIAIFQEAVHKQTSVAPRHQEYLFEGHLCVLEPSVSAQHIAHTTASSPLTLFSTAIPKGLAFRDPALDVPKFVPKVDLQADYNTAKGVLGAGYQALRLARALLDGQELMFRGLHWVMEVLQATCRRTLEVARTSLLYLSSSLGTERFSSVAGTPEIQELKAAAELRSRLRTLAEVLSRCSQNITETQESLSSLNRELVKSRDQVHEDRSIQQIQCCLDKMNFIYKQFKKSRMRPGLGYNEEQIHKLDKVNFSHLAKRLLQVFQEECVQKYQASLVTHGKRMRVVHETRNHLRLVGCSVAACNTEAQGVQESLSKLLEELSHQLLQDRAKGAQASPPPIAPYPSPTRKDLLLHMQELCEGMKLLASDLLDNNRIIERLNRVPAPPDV
To be noted: at 1 µM.

In assay [2] the target is T2, Serine/threonine-protein kinase Nek1 (Homo sapiens) (UniProt Q96PY6).
T2 sequence (whole entry): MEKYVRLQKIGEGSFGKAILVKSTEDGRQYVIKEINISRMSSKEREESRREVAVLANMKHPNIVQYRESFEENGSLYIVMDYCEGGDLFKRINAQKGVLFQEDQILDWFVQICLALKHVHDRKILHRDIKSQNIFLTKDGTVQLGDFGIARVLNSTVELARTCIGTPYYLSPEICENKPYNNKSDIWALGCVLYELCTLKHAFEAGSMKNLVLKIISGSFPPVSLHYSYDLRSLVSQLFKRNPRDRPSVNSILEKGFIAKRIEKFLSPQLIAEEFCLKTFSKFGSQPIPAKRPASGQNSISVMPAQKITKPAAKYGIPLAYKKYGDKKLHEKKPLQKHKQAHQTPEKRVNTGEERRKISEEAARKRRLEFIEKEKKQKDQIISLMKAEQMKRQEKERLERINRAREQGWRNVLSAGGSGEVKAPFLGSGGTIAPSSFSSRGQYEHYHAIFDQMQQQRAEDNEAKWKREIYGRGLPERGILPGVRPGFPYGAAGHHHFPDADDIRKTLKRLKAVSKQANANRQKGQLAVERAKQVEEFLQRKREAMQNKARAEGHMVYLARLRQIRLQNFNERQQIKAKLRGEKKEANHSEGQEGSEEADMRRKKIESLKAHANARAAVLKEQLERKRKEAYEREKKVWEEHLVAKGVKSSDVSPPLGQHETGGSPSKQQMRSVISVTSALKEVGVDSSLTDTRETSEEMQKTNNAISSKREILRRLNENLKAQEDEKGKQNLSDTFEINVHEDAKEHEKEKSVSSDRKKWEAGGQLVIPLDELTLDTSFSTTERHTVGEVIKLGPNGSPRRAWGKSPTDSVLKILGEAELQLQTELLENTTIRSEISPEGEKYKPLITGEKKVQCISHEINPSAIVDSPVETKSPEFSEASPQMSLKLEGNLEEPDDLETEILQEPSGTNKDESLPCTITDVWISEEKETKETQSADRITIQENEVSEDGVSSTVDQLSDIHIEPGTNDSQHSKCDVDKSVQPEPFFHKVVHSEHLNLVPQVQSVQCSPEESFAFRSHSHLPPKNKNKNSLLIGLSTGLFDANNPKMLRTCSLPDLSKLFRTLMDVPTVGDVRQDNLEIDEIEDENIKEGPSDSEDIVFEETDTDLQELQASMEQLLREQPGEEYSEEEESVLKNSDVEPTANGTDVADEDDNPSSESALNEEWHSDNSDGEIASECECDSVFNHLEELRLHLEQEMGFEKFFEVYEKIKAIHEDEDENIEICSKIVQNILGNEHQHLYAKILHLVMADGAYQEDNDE
The note with it: at 0.1 µM.

For assay [3], the target named is T2, Serine/threonine-protein kinase Nek1 (Homo sapiens). To be noted: at 1 µM.
Assay [4] concerns the target T3, Serine/threonine-protein kinase Nek2 (Homo sapiens) (UniProt P51955).
T3 sequence (whole entry): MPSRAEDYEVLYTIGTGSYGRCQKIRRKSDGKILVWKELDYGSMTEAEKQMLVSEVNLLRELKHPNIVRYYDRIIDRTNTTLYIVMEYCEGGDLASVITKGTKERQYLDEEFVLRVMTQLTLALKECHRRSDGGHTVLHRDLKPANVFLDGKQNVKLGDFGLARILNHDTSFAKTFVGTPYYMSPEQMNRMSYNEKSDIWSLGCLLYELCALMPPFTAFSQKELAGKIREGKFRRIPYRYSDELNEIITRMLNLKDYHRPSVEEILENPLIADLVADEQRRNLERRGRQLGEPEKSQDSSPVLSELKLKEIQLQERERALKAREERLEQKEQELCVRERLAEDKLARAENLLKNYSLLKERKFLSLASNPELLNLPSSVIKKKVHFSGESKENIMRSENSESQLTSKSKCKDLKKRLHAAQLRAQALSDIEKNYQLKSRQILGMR
To be noted: at 0.1 µM.

In assay [5] the target is T3, Serine/threonine-protein kinase Nek2 (Homo sapiens). To be noted: at 1 µM.
The target in assay [6] is Serine/threonine-protein kinase Nek6 (Homo sapiens) (UniProt Q9HC98). The note with it: at 0.1 µM.
Sequence of Serine/threonine-protein kinase Nek6 (Homo sapiens) (Q9HC98 whole entry): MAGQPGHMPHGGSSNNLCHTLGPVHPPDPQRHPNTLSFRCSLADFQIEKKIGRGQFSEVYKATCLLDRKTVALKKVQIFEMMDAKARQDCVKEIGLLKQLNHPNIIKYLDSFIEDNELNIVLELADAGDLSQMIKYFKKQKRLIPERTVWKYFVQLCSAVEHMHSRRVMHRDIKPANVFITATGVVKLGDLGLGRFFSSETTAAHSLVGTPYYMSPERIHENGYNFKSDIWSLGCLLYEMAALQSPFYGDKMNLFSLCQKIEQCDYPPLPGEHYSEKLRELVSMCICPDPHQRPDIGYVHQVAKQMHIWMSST
For assay [7] the target is unchanged. To be noted: at 1 µM.
Assay [8] has as its target Serine/threonine-protein kinase Nek7 (Homo sapiens) (UniProt Q8TDX7). The note with it: at 0.1 µM.
For assay [9] the target is unchanged. The note with it: at 1 µM.
Assay [10] deals with T4, Serine/threonine-protein kinase Nek9 (Homo sapiens) (UniProt Q8TD19).
T4 sequence (whole entry): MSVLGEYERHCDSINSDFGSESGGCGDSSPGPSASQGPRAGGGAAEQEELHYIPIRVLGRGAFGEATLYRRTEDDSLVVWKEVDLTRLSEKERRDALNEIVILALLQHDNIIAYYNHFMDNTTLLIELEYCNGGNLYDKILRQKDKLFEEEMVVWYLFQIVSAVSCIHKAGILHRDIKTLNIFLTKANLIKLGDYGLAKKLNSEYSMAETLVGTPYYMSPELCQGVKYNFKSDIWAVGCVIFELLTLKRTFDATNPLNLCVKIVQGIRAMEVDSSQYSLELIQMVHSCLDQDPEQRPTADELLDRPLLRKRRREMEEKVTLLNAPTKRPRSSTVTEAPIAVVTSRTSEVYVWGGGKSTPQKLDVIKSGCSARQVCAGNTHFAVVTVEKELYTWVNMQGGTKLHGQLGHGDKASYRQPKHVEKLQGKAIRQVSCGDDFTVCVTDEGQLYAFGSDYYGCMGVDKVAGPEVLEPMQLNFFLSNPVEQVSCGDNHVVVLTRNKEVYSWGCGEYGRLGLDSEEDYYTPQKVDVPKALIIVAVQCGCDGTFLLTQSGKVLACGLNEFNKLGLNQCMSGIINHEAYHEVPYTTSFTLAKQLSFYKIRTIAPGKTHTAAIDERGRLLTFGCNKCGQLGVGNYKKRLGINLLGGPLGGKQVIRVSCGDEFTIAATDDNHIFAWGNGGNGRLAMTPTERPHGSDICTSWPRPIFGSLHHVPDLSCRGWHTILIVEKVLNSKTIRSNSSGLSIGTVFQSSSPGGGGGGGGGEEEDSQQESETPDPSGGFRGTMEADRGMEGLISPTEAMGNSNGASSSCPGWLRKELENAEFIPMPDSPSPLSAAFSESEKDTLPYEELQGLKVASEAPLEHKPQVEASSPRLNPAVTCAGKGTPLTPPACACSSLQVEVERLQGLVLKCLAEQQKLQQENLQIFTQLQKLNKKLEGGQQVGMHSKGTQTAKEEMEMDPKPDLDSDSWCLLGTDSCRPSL
The note with it: at 0.1 µM.

In assay [11] the target is T4, Serine/threonine-protein kinase Nek9 (Homo sapiens). To be noted: at 1 µM.
The target of assay [12] is Serine/threonine-protein kinase PLK1 (Homo sapiens) (UniProt P53350). To be noted: at 0.1 µM.
Sequence of Serine/threonine-protein kinase PLK1 (Homo sapiens) (P53350 whole entry): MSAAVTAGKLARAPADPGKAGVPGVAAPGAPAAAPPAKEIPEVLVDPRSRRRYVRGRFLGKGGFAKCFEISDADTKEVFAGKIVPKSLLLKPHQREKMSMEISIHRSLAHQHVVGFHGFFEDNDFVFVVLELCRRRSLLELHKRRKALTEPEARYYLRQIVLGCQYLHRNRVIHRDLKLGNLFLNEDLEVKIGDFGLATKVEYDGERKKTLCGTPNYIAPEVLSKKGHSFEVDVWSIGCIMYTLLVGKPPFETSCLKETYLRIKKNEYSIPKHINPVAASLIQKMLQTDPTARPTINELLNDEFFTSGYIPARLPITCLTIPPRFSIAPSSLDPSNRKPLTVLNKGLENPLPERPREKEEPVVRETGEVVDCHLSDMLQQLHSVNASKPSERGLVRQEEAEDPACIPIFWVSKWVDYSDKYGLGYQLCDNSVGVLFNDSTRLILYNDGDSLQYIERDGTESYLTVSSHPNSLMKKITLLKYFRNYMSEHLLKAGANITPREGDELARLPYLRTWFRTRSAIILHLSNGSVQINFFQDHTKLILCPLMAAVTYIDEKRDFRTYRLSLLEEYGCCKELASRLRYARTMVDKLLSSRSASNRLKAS
For assay [13] the target is unchanged. To be noted: at 1 µM.
Assay [14] has as its target T5, Dual specificity protein kinase TTK (Homo sapiens) (UniProt P33981).
T5 sequence (whole entry): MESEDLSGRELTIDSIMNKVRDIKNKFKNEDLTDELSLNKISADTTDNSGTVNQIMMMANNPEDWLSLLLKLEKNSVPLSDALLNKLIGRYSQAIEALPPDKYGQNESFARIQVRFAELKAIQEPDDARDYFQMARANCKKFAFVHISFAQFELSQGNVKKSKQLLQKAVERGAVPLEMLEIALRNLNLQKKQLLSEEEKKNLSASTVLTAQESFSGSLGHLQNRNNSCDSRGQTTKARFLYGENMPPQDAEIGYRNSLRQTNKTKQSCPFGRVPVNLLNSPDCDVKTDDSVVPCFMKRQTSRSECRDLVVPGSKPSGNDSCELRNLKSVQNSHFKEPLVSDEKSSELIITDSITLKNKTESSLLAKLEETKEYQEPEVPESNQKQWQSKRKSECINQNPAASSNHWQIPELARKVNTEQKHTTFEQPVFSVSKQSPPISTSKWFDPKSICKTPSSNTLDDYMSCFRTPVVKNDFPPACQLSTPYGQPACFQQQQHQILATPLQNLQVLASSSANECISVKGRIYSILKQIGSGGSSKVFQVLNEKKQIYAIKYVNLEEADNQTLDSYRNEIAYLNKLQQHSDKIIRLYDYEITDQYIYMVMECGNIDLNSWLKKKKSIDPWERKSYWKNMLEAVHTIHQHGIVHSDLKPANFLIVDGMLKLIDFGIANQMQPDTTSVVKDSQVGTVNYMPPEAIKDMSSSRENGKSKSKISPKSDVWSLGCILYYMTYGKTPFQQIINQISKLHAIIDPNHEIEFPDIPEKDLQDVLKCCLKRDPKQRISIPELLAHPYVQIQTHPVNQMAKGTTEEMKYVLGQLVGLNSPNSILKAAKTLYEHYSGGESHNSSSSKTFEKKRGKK
The note with it: at 0.1 µM.

In assay [15] the test system is T6, Receptor-type tyrosine-protein kinase FLT3 (Homo sapiens), P36888 [D835Y].
T6 sequence (whole entry): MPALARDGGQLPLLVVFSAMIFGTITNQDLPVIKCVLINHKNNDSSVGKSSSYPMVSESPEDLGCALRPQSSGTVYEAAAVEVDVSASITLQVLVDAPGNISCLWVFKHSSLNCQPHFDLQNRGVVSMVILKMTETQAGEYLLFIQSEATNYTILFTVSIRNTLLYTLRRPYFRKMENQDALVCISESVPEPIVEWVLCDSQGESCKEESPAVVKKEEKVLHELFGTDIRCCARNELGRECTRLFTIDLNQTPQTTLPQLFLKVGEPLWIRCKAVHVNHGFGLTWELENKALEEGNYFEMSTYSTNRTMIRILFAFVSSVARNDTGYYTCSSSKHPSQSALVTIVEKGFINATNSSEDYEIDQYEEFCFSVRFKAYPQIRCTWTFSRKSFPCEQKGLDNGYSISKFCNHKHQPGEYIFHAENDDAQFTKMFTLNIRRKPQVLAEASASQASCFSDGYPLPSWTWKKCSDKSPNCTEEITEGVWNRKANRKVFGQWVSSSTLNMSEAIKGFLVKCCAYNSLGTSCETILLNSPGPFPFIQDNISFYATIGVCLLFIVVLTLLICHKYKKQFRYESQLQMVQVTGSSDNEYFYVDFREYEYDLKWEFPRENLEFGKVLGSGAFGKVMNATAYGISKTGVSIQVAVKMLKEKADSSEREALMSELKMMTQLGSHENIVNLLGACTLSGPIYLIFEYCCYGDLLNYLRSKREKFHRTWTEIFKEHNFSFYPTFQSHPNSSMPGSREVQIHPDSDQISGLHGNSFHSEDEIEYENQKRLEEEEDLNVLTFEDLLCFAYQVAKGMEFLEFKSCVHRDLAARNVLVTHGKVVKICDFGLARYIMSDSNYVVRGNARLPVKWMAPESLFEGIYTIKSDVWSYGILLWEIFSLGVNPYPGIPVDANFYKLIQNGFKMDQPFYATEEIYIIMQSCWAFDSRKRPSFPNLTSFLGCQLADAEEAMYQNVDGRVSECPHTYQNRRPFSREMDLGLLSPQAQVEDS
To be noted: at 1 µM.

Assay [16] deals with Vascular endothelial growth factor receptor 3 (Homo sapiens) (UniProt P35916). The note with it: at 0.1 µM.
Sequence of Vascular endothelial growth factor receptor 3 (Homo sapiens) (P35916 whole entry): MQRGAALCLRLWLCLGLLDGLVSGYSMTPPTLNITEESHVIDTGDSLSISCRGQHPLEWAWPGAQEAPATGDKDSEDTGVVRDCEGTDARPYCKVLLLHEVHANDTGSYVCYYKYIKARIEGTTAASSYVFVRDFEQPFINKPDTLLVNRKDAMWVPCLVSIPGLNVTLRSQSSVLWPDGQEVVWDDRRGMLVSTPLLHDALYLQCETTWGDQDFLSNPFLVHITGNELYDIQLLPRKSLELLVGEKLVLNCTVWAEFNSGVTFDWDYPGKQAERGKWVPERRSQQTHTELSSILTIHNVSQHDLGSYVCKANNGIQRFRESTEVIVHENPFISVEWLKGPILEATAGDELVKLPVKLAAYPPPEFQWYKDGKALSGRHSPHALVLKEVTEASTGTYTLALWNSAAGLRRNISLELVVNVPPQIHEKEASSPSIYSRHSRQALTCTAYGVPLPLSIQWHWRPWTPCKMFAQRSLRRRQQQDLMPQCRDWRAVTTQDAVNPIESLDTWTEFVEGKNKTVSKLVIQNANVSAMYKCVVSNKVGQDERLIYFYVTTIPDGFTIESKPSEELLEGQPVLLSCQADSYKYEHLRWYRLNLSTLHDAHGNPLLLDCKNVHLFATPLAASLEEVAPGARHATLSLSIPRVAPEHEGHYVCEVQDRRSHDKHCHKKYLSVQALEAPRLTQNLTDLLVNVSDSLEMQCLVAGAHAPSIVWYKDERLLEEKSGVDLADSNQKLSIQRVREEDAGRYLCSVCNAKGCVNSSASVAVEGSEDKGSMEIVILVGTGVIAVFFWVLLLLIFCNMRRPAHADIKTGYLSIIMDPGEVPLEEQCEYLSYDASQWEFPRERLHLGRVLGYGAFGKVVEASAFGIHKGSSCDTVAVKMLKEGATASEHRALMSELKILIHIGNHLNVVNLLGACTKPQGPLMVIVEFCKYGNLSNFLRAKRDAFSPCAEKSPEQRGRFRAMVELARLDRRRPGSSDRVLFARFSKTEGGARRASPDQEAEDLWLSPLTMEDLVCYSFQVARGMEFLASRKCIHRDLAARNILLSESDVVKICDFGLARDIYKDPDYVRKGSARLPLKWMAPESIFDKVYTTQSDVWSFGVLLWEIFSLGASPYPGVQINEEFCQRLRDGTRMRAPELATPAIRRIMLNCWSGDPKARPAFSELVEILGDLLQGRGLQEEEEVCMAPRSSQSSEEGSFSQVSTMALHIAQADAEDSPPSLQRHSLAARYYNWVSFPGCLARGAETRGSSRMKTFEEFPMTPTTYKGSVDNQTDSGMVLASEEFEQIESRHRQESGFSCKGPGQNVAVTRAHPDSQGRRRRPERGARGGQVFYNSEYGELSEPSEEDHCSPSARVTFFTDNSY
Assay [17] has the same target. The note with it: at 1 µM.
The target in assay [18] is Macrophage colony-stimulating factor 1 receptor (Homo sapiens) (UniProt P07333). The note with it: at 0.1 µM.
Sequence of Macrophage colony-stimulating factor 1 receptor (Homo sapiens) (P07333 whole entry): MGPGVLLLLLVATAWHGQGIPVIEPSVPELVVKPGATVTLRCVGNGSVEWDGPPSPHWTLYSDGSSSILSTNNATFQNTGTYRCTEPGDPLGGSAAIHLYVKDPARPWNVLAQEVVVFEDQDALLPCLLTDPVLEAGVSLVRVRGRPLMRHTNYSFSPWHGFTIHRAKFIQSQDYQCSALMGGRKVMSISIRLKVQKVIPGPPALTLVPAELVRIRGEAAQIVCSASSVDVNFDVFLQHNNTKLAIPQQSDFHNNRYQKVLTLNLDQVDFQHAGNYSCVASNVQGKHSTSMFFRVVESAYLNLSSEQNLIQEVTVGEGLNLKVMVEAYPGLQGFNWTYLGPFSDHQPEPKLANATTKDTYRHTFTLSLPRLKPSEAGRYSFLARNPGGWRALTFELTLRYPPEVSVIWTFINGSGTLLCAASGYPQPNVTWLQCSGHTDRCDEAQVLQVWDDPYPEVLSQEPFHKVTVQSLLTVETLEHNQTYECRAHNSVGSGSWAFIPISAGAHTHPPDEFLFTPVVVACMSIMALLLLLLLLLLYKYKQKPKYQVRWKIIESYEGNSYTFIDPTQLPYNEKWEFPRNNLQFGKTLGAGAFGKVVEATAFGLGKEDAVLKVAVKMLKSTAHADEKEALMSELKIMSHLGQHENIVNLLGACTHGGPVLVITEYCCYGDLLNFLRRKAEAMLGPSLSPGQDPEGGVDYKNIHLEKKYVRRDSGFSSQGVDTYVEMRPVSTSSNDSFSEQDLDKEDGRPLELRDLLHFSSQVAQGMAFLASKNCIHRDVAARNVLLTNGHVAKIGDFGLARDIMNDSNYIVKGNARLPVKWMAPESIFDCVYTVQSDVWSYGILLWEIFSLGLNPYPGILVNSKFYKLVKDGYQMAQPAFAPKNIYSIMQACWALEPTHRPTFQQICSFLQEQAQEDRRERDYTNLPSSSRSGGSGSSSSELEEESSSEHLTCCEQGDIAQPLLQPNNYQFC
Assay [19] shares this target. To be noted: at 1 µM.
The target of assay [20] is Tyrosine-protein kinase Fyn (Homo sapiens) (UniProt P06241). The note with it: at 0.1 µM.
Sequence of Tyrosine-protein kinase Fyn (Homo sapiens) (P06241 2-537 limits assumed): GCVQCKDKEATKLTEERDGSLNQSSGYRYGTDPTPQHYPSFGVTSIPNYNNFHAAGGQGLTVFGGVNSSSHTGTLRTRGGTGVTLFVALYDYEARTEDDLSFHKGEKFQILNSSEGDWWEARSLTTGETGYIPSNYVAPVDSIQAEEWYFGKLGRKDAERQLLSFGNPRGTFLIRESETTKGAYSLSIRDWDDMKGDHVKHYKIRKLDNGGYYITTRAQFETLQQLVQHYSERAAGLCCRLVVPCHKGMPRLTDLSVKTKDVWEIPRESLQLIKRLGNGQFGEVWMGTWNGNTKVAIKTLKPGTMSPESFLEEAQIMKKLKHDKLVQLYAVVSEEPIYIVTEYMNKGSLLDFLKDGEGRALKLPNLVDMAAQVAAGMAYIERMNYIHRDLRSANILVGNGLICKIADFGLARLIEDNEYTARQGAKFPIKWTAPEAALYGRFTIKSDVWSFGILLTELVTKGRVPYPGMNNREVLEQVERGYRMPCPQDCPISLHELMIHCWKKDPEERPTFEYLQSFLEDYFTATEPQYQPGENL

Sequence of Serine/threonine-protein kinase Nek7 (Homo sapiens) (Q8TDX7 whole entry, looked up): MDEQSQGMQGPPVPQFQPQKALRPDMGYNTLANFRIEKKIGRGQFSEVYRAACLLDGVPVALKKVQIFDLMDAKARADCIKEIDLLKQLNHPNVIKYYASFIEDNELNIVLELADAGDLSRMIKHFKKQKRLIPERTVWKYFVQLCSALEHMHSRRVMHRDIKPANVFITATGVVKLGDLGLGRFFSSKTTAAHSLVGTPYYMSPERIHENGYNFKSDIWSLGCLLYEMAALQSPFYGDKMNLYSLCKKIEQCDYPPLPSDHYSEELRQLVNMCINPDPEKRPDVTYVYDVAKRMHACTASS

One may read the inhibition as the drop in the measured response relative to a control, in per cent. As for `c1ccc(Nc2ncc(-c3ccccc3)o2)cc1`, the inhibition in [1] was determined as 8.49%; in assay [2], 2.71%; in assay [3], 2.57%; in assay [4], 5.93%; in [5], 0.59%; in assay [6] it was 1.04%. The inhibition was found to be 0.47% in [7]; 3.1% in assay [8]; 9.54% in assay [9]; 12.2% in assay [10]; 10.2% in assay [11]; 5.96% in assay [12]. Moreover, the inhibition in assay [13] worked out at 5.42%; in assay [14] it was 18.1%; in assay [15] it was 9.89%; in assay [16], 3.79%; in assay [17], 11.7%; in [18], 3.76%. Further, the inhibition was determined as 22.9% in [19] and 3.46% in [20].
